According to the supplement of paper PMC6411743:
± gives the standard deviation of the averaged measurements. Of roughly 6,200 targets only a part is listed; those with the largest changes were picked by preference.

Compound: Nc1ncnc2c1ncn2[C@@H]1O[C@H](COP(=O)(O)OP(=O)(O)NP(=O)(O)O)[C@@H](O)[C@H]1O [adenylyl imidodiphosphate]
Assay: NP40-soluble protein abundance relative to vehicle (solubility fold change) (ratio); higher = more soluble protein in presence of AMP-PNP
Procedure, shortened: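 Jurkat crude lysate prepared with a Dounce homogeniser was treated at eight concentrations spanning 0.1 to 10 mM, 10 min at room temperature then 3 min at 37 °C. Solubilisation with 0.8% NP40 and benzonase and ultracentrifugation preceded TMT labelling of the supernatant for LC-MS/MS. Fold change against the detergent-processed vehicle was determined per replicate from vsn-normalised intensities, across three independent experiments.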

Chain of UniProt Q96J01 (Q96J01 whole entry): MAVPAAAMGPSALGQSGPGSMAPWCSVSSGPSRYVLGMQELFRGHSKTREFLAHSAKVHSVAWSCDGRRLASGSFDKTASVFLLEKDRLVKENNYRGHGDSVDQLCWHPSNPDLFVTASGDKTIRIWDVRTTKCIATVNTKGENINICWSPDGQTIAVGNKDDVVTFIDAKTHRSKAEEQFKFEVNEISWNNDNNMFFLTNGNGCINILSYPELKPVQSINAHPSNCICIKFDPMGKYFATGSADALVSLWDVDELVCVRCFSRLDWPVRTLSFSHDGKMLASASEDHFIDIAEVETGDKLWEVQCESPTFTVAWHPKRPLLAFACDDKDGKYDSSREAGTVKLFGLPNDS
Chain of UniProt Q9GZR2 (Q9GZR2 whole entry): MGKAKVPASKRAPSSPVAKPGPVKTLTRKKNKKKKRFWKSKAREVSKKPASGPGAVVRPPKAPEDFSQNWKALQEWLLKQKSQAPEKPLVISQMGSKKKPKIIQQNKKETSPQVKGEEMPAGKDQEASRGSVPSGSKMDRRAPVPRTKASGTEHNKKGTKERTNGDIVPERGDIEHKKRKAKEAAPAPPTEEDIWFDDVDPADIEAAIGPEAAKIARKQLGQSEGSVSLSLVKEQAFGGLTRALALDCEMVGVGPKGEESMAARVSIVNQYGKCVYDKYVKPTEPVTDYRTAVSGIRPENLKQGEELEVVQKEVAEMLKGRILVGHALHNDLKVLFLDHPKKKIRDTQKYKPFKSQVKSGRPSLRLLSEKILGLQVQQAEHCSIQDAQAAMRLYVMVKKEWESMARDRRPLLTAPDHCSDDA
Chain of UniProt Q9ULC3 (Q9ULC3 whole entry): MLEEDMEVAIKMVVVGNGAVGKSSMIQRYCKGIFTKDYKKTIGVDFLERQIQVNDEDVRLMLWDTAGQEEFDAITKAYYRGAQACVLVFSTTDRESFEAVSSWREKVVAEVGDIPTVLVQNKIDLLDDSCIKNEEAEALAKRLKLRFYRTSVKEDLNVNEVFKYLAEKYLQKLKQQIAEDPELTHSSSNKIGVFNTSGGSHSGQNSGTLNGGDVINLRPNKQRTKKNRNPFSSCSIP
Chain of UniProt Q9NYU2 (Q9NYU2 whole entry): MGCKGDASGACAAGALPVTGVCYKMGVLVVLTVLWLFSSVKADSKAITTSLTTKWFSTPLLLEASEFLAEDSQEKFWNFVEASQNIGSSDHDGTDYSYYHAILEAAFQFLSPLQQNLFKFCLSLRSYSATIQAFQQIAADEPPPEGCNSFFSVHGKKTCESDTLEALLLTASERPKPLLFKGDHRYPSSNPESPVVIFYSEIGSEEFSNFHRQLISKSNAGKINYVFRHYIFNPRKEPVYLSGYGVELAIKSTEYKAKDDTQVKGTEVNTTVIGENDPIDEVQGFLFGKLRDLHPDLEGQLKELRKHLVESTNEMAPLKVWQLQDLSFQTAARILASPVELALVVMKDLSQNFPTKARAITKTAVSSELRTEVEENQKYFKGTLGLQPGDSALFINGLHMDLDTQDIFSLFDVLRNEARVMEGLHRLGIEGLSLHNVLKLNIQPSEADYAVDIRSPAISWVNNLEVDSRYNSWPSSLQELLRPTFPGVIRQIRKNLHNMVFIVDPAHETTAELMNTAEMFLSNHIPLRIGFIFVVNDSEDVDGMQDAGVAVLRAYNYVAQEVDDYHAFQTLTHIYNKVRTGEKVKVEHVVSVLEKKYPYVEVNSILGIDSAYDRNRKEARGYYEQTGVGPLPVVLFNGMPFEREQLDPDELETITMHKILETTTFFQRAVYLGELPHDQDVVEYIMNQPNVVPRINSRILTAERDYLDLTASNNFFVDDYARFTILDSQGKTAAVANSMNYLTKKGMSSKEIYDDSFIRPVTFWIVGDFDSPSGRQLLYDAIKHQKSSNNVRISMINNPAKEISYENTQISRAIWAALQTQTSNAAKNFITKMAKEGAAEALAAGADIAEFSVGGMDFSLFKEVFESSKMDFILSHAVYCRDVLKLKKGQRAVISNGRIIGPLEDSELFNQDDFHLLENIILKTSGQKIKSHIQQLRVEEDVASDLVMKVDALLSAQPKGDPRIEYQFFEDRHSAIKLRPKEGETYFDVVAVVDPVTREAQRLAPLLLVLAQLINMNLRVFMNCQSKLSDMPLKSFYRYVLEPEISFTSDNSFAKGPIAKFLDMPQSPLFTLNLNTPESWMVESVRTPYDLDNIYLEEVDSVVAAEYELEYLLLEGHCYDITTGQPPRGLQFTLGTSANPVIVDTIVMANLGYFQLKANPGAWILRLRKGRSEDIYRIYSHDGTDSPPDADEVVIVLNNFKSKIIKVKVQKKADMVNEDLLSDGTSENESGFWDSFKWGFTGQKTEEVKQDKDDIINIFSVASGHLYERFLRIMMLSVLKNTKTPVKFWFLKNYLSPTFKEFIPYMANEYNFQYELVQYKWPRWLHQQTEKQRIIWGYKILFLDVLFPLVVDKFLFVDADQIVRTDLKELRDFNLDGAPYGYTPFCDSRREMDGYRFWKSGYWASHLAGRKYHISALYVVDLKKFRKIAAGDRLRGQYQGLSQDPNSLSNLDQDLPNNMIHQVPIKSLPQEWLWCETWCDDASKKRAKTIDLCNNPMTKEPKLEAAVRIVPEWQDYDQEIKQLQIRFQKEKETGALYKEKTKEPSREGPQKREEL
Chain of UniProt Q96MX3 (Q96MX3 whole entry): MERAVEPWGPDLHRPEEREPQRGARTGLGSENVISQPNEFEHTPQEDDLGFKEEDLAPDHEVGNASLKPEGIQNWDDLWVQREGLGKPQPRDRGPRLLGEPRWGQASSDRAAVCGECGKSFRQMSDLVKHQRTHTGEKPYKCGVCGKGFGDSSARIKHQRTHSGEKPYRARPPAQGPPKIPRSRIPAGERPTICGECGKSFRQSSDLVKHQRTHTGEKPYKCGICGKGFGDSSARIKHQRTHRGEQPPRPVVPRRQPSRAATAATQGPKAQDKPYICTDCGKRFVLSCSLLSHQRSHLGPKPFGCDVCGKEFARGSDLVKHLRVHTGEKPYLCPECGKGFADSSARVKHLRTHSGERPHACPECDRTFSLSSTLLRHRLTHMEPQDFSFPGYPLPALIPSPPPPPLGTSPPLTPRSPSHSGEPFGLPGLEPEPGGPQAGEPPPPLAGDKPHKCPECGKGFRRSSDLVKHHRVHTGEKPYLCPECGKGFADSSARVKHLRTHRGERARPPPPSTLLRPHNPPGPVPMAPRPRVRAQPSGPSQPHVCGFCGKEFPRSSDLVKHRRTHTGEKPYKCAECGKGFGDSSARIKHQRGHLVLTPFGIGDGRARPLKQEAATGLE
Chain of UniProt Q9UIG0 (Q9UIG0 whole entry): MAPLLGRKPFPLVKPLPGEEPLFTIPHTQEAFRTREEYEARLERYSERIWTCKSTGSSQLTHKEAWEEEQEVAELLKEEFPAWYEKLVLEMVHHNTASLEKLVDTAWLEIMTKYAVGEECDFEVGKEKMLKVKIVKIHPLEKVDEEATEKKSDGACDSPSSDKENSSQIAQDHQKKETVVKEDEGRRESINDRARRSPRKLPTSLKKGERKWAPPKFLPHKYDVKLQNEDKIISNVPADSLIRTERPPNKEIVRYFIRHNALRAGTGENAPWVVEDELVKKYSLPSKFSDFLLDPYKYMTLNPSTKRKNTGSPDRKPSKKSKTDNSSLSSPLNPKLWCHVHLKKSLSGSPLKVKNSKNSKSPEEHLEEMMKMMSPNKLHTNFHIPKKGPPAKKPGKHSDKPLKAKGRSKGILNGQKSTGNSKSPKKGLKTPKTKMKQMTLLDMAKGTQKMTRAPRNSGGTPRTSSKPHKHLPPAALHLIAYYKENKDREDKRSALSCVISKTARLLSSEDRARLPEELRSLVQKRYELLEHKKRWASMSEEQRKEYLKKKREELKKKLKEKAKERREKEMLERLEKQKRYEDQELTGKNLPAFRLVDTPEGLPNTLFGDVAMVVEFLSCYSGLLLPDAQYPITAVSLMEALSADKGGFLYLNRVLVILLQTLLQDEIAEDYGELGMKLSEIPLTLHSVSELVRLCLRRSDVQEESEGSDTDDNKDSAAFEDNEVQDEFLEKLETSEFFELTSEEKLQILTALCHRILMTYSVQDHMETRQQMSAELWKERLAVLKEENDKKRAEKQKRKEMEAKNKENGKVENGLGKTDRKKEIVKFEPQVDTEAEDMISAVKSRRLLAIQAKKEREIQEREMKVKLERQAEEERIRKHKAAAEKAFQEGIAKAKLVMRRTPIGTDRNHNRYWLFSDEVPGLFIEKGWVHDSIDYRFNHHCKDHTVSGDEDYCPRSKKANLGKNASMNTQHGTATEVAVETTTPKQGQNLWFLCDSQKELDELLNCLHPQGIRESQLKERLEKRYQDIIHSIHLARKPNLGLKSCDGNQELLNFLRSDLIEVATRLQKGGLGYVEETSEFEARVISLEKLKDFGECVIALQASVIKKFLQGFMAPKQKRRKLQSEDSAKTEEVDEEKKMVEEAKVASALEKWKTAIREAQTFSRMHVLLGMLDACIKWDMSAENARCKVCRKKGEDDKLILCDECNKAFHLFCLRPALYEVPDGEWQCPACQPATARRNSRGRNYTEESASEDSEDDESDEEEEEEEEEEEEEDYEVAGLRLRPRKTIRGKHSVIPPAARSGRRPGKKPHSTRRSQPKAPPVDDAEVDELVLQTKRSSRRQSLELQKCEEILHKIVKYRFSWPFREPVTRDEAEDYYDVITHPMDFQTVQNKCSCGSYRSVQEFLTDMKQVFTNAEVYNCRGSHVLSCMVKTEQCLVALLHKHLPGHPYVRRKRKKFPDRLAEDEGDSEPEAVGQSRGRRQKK
Chain of UniProt Q9Y639 (Q9Y639 whole entry): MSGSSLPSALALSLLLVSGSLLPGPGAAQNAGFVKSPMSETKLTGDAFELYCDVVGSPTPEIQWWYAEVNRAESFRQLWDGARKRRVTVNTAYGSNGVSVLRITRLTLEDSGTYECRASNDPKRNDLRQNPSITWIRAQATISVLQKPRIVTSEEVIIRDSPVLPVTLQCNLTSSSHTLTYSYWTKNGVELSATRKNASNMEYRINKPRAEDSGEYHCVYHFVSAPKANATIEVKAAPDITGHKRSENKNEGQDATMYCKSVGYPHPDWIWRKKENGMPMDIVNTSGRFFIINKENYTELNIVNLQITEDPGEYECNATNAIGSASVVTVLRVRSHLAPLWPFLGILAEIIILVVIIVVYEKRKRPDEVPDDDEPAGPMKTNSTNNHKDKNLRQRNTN

Target	NP40-soluble protein abundance (concentration: 1mM)	NP40-soluble protein abundance (concentration: 2mM)	NP40-soluble protein abundance (concentration: 4mM)	NP40-soluble protein abundance (concentration: 6mM)	NP40-soluble protein abundance (concentration: 8mM)	NP40-soluble protein abundance (concentration: 10mM)
UniProt Q9Y5B6|Q9Y5B6-2	1.03 ± 0.048	1.05 ± 0.017	1.07 ± 0.057	1.06 ± 0.051	1.07 ± 0.049	1.14 ± 0.053
UniProt Q99828|Q99828-2	1.001 ± 0.0091	0.977 ± 0.03	0.993 ± 0.035	0.9794 ± 0.0058	0.949 ± 0.036	0.95 ± 0.025
UniProt Q9Y639|Q9Y639-1	1.01 ± 0.056	1.05 ± 0.055	1.01 ± 0.056	0.986 ± 0.028	0.984 ± 0.055	0.961 ± 0.025
STUB1 (UniProt Q9UNE7)	0.989 ± 0.017	1.02 ± 0.014	0.977 ± 0.018	0.9527 ± 0.0059	0.938 ± 0.018	0.927 ± 0.019
ZNF48 (UniProt Q96MX3)	1.015 ± 0.0097	1.062 ± 0.0052	1.05 ± 0.033	1.06 ± 0.028	1.06 ± 0.017	1.12 ± 0.059
UniProt Q9NYU2|Q9NYU2-2	0.9826 ± 0.0098	0.9 ± 0.12	0.955 ± 0.034	0.917 ± 0.031	0.936 ± 0.04	0.895 ± 0.036
UniProt Q9P2R7|Q9P2R7-2	0.9771 ± 0.0078	0.943 ± 0.027	0.938 ± 0.011	0.977 ± 0.032	0.958 ± 0.012	0.969 ± 0.049
UniProt Q9UIG0|Q9UIG0-2	1.04 ± 0.048	1.08 ± 0.055	1.11 ± 0.046	1.23 ± 0.074	1.3 ± 0.11	1.45 ± 0.16
WDR3 (UniProt Q9UNX4)	1.07 ± 0.015	1.09 ± 0.1	1.33 ± 0.039	1.55 ± 0.026	1.8 ± 0.064	1.78 ± 0.15
NANS (UniProt Q9NR45)	0.981 ± 0.015	0.932 ± 0.043	0.939 ± 0.011	0.954 ± 0.015	0.948 ± 0.036	0.918 ± 0.027
UniProt Q9NRY4	0.9859 ± 0.0086	0.971 ± 0.035	0.999 ± 0.028	0.984 ± 0.03	0.964 ± 0.036	0.935 ± 0.024
UniProt Q96T23|Q96T23-2	1.07 ± 0.026	1.21 ± 0.11	1.32 ± 0.061	1.53 ± 0.18	1.67 ± 0.21	1.93 ± 0.25
UniProt Q9NZQ3|Q9NZQ3-3	1.04 ± 0.066	0.9853 ± 0.0064	1.03 ± 0.045	0.984 ± 0.029	1.02 ± 0.047	0.99 ± 0.014
OSTC (UniProt Q9NRP0)	1.02 ± 0.038	1.02 ± 0.025	1.03 ± 0.049	1.03 ± 0.022	1.039 ± 0.0094	1.04 ± 0.015
C9orf78 (UniProt Q9NZ63)	0.999 ± 0.047	1.03 ± 0.038	0.982 ± 0.055	0.971 ± 0.036	0.966 ± 0.034	0.939 ± 0.078
UniProt Q9UBK8|Q9UBK8-2	0.928 ± 0.02	0.881 ± 0.038	0.916 ± 0.041	0.971 ± 0.031	0.94 ± 0.051	0.964 ± 0.049
REXO4 (UniProt Q9GZR2)	1.06 ± 0.047	1.09 ± 0.073	1.1 ± 0.038	1.17 ± 0.036	1.18 ± 0.039	1.21 ± 0.051
THOC3 (UniProt Q96J01)	1.07 ± 0.069	1.1 ± 0.075	1.17 ± 0.15	1.24 ± 0.16	1.3 ± 0.23	1.34 ± 0.27
ACAT2 (UniProt Q9BWD1)	0.987 ± 0.021	0.996 ± 0.038	0.931 ± 0.021	0.967 ± 0.017	0.951 ± 0.021	0.92 ± 0.02
NOB1 (UniProt Q9ULX3)	0.972 ± 0.013	0.956 ± 0.027	0.984 ± 0.042	0.966 ± 0.023	1 ± 0.043	1 ± 0.047
UTP18 (UniProt Q9Y5J1)	1.05 ± 0.029	1.07 ± 0.048	1.1 ± 0.044	1.23 ± 0.028	1.28 ± 0.062	1.36 ± 0.05
UniProt Q9UK76	1.08 ± 0.088	1.1 ± 0.08	1.03 ± 0.067	0.982 ± 0.092	0.893 ± 0.037	0.973 ± 0.1
UniProt Q96RG2|Q96RG2-2	0.9919 ± 0.0087	0.997 ± 0.048	1.02 ± 0.011	0.982 ± 0.021	1 ± 0.026	0.996 ± 0.024
HEBP2 (UniProt Q9Y5Z4)	0.978 ± 0.012	0.9687 ± 0.0064	0.952 ± 0.023	0.957 ± 0.021	0.964 ± 0.018	0.926 ± 0.042
GRWD1 (UniProt Q9BQ67)	1.09 ± 0.064	1.01 ± 0.089	1.11 ± 0.068	1.05 ± 0.043	1.11 ± 0.073	1.04 ± 0.045
RAB23 (UniProt Q9ULC3)	0.9714 ± 0.0024	0.9596 ± 0.0092	0.974 ± 0.029	1.01 ± 0.029	1.03 ± 0.044	1 ± 0.018
DIDO1 (UniProt Q9BTC0)	1.1 ± 0.035	1.18 ± 0.093	1.23 ± 0.043	1.28 ± 0.12	1.27 ± 0.12	1.36 ± 0.12
UniProt Q9Y4E8|Q9Y4E8-3	0.967 ± 0.013	0.963 ± 0.032	1.02 ± 0.041	1 ± 0.048	0.993 ± 0.065	1.01 ± 0.027
PUS7 (UniProt Q96PZ0)	1.03 ± 0.035	1.002 ± 0.0077	1.04 ± 0.019	1.008 ± 0.009	1.01 ± 0.015	1.01 ± 0.028
PNKP (UniProt Q96T60)	1.02 ± 0.041	1.02 ± 0.054	1.1 ± 0.071	1.18 ± 0.021	1.23 ± 0.047	1.22 ± 0.079
